For 51 molecules, INHIBITION results are on record in ChEMBL document CHEMBL4513216, “Probing the Open Global Health Chemical Diversity Library for Multistage-Active Starting Points for Next-Generation Antimalarials” (ACS Infect Dis, 2020).

About 8,600 (12%) of roughly 69,000 compounds showed an effect of 50% or more. The sample as a whole holds a higher share of strong results than the screen did.

The test system of this test is Plasmodium berghei. Briefly: Screen against P. berghei liver stage (PbLuc), transformed with Luciferase, at 10uM. It counts as functional, HepG2. The conditions noted are these: tested at 10 uM.
With `COc1cc(CNC(=O)CNc2cc(Cl)ccc2OC)ccn1`, the INHIBITION amounted to 14.4%.

As for `Clc1ccccc1OCCc1cc(C2CCNC2)n[nH]1` (stereo unspecified), the INHIBITION is listed as -57.4%.

As for `Cn1cnnc1C1CCCN(C(=O)COCc2ccccc2)C1` (stereo unspecified), the INHIBITION is given as 45.7%.

Take `COc1ccccc1C(=O)N(C)Cc1ncc(C)c(OC)c1C`: the INHIBITION is on record as -11.7%.

On to `Cc1cc(C)n(Cc2ccc(C(=O)N3CCOCC3(C)C)cc2)n1`, for which the INHIBITION is given as 27.9%.

Consider `CCCS(=O)(=O)N1C[C@@H]2C[C@H](C(=O)N3CCCC3)[C@H](C1)O2`, for which the INHIBITION is listed as 35.8%.

With `CC(C)NC(=O)N1CCN(CC2CC2)CC2(CNC(=O)C2)C1` (stereo unspecified), the INHIBITION was 69.6%.

For `CNC(=O)[C@@H]1CC[C@@H]2[C@@H](CCN2C(=O)N(C)C)O1`, the INHIBITION was determined as 58.5%.

As for `COc1ccc(CN2CCCN(C(=O)C(C)n3ccnc3)CC2)cc1` (stereo unspecified), the INHIBITION is 18.55%.

Take `C[C@@H](NC(=O)c1cccnc1)c1onc(-c2ccccc2)c1C(=O)O`: the INHIBITION worked out at 7.5%.

Turning to `O=C(CC(F)(F)F)N1C[C@H]2CCN[C@H]2C1`, the INHIBITION came out at 62.3%.

Consider `COCC(C)N1CCc2onc(-c3ccc(F)c(F)c3)c2C1` (stereo unspecified), for which the INHIBITION came to 16.7%.

Take `COc1ncccc1CN1CCc2[nH]cnc2C1CCSC` (stereo unspecified): the INHIBITION was found to be 33.4%.

On to `COCCN(Cc1cccnc1)c1nc(C)nc2oc(C)nc12`, for which the INHIBITION is given as 44.3%.

On to `O=C(O)c1nnn(-c2ccc(F)c(F)c2)c1-c1ccncc1`, for which the INHIBITION was -6.32%.

As to `CNC(=O)Cc1cc2nccc(-c3c(OC)cccc3OC)n2n1`, the INHIBITION was 45.6%.

On to `CCn1cnnc1CN(C)Cc1nc(-c2cc(OC)ccc2F)oc1C`, for which the INHIBITION came out at 50.4%.

`Cc1cccc(CN2C(=O)CCC23CCN(C(=O)N2CCCC2)CC3)n1`: the INHIBITION is given as 18.6%.

As to `O=C(c1cccc(F)c1)N1CCN2C[C@H](OCc3cccnc3)C[C@H]2C1`, the INHIBITION was determined as 17.1%.

In the case of `COc1cc(C)c2c(c1C)C[C@@H](C(C)C(=O)O)CC2` (stereo partly specified), the INHIBITION amounted to 10.1%.

Regarding `COc1cccc(CN(Cc2ncc[nH]2)Cc2ccco2)c1`, the INHIBITION turned out to be 28.3%.

In the case of `O=C(c1cscn1)N1CCC(O)(Cn2ccc3ccncc32)CC1`, the INHIBITION amounted to 17.1%.

Regarding `CCc1ccc(CN2CCCn3c(nc(Cn4ccnc4)cc3=O)C2)o1`, the INHIBITION is reported as -2.17%.

Consider `CS(=O)(=O)N1CCC2(CC1)CN(CC1CC1)CC21CCNC1=O` (stereo unspecified), for which the INHIBITION is recorded as 3.81%.

For `CC(C)(C)SCCN1CC(=O)N2CC[C@@H](O)C[C@H]2C1=O`, the INHIBITION is reported as 11.265%.

In the case of `CC(C)(C)C(=O)N1C[C@H](c2ccsc2)[C@H]2CN(C3CCCC3)CC[C@H]21`, the INHIBITION is on record as 34.1%.

Turning to `COCCN1C[C@H]2CC[C@@]3(N=C(C)N(CC4CC4)C3=O)[C@H]2C1`, the INHIBITION was found to be -26.5%.

Regarding `O=S(=O)(NCC1OCCc2cn(Cc3ccccn3)nc21)C1CC1` (stereo unspecified), the INHIBITION is recorded as 10.7%.

As for `CCOC1CC2(CCN(C(=O)Cc3ccccn3)CC2)C1`, the INHIBITION is 31.2%.

Regarding `COc1ccc(Cl)cc1NC(=O)CN1CCc2nc(NC(C)=O)sc2C1`, the INHIBITION turned out to be 30.2%.

With `COc1ccc(-n2cccn2)c(CN2CCOCC(CN(C)C)C2)c1` (stereo unspecified), the INHIBITION was 15.2%.

Consider `CS(=O)(=O)NCc1cc(-c2cc(F)cc(F)c2)nc(N2CCOCC2)n1`, for which the INHIBITION worked out at -4.82%.

Consider `CC(C)CN1CCC2(C1)CN(c1ncccn1)C2`, for which the INHIBITION is given as 5.12%.

As to `C[C@@H]1C[C@H](C(F)(F)F)n2nc(C3CCN(S(C)(=O)=O)CC3)cc2N1`, the INHIBITION is 1.5%.

As to `CC(C)n1nc(CN(C)C)c2c1CN(C(=O)CC1CC1)CC2`, the INHIBITION is on record as 61.5%.

Turning to `O=C(NCCCN1CCOCC1)c1ccc(Cl)cc1Cl`, the INHIBITION is -4.52%.

With `CN(C)c1nc2c(c(N3CCc4ccccc4C3)n1)CCNC2`, the INHIBITION came out at 66.7%.

For the molecule `Cc1ccc(CNC(=O)NC2CCCc3c2cnn3CCO)cn1` (stereo unspecified), the INHIBITION is listed as 53.4%.

For the molecule `Cc1n[nH]c(C)c1-c1c(C#N)c(N)nc2c1CCc1[nH]ccc1-2`, the INHIBITION came to 39.7%.

As for `CC(C)COCCC(=O)Nc1ccc2oc(=O)n(CCN(C)C)c2c1`, the INHIBITION is -3.08%.

`O=C(NCc1ccc(Cl)s1)c1cc(CN2CCCC(O)C2)on1` (stereo unspecified): the INHIBITION is listed as 49.9%.

Regarding `CNc1nc(CNC(=O)Nc2cccc(CC(F)(F)F)c2)cs1`, the INHIBITION is given as 7.5%.

As to `Cc1nn(C)c2nc(-c3ccccn3)nc(NCCCOC(C)C)c12`, the INHIBITION is recorded as 5.46%.

On to `CNC(=O)CNC1CC2(CCN(c3ncccn3)CC2)c2ccccc21` (stereo unspecified), for which the INHIBITION came out at 2.4%.

Consider `Cc1cc(-c2cnc(N3CCSCC3)nc2-c2ccc(C)s2)on1`, for which the INHIBITION was 47.1%.

Regarding `CCn1ncc2c1CN(C(=O)Cc1ccccn1)CC2COC` (stereo unspecified), the INHIBITION is given as 18.3%.

Take `N#Cc1ccc(S(=O)(=O)NC(=O)C2CC(c3ccccc3)=NO2)cc1` (stereo unspecified): the INHIBITION is reported as 6.09%.

Regarding `CN(C(=O)CCc1ccsc1)S(C)(=O)=O`, the INHIBITION is on record as 37.4%.

In the case of `Cc1nc(CN2CCCC(NCCCOc3ccc(F)cc3)C2)no1` (stereo unspecified), the INHIBITION came out at 19.4%.

Regarding `Cc1cccc(NC2CCN(C(=O)Nc3cccc4[nH]ccc34)CC2)n1`, the INHIBITION came out at 76.1%.

In the case of `Cc1nc(C(F)(F)F)nc(N2CCC3(CC2)CC(C(=O)O)N(C)C3)c1C` (stereo unspecified), the INHIBITION is on record as 47.2%.
